BRCA1 expr act = BRCA1 expression activation; MCF7-BRCA1-FFLuc reporter, luminescence, 48 h; response scale: scaled: vehicle 0%, 10 µM genistein 100%; Potency, µM (top dose mostly 46.1 µM), without a hit: at the top dose activation, actives largely listed as activators; 380,000 compounds, 1.1% hits; AID 624202; further: potency means the concentration at half of the fitted maximal effect; nearly all actives have a fitted effect of over 80% in size
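Cells: MCF7-BRCA1-FFLuc, 2000/well. Exposure: 48 h, 37 °C, 5% CO2. Read: luminescence, 15 min post-substrate. Controls: genistein 10 microM (maximal activation), DMSO (neutral).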
DRD3 antagonist = D3 dopamine receptor (human) antagonism; P35462; D3R cells, DiscoveRx beta-arrestin luminescence, antagonist mode; active compounds read low; max response, negative = inhibition, %; 360,000 compounds, 2.5% hits; AID 652054; in the data active means max response below about -50%; inconclusive means no clear call, values can overlap the other calls; further: on the % scale 0 is the no-effect control and ±100 the full control effect
Target sequence (P35462 whole entry, looked up): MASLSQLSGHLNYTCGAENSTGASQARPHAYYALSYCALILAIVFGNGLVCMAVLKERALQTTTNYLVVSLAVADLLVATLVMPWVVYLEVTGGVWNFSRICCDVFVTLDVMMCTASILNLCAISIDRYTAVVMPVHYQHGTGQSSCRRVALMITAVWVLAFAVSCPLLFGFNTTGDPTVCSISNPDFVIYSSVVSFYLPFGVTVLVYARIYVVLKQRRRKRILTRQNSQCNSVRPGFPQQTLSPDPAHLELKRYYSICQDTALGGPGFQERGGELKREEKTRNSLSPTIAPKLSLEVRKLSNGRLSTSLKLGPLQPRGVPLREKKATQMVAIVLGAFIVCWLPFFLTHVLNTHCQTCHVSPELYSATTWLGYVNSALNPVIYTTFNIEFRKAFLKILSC
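Cells plated overnight at 1500 cells/well, then exposed to library compounds with dopamine controls for 90 minutes at 37 degrees C. DiscoveRx reagent added for 30–60 minutes at room temperature; luminescence read, quantitative HTS format.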
PTHR1 agonist = agonists of human PTHR1 parathyroid hormone receptor | Q03431 | HEK293 GP2 PTHR1 cells, GloSensor cAMP luminescence, 1 h | Potency, µM (top dose mostly 115 µM), without a hit: at the top dose activation, usual class: activators | 410,000 compounds, 0.075% hits; further: potency means the concentration at half of the fitted maximal effect; nearly all actives have a fitted effect of over 55% in size
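HEK-293-derived GP2 cells expressing PTHR1 and a GloSensor cAMP reporter, 3,000/well, plated overnight, given luciferin plus IBMX (each 0.5 mM as added) for 1 h at 37 °C, then compound for 1 h at 37 °C. Luminescence was read after 15 min at room temperature.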
RGS4 inhibitor = blocks human RGS4-accelerated GTP hydrolysis. P49798. Transcreener GDP fluorescence polarization, RGS4-accelerated GTP hydrolysis. Potency, µM (titrated, usually from 114 µM), inactives show top-dose activity change, negative = inhibition, most hits filed as inhibitors. 390,000 compounds, 0.039% hits; further: potency means the concentration at half of the fitted maximal effect; on the % scale 0 is the no-effect control and ±100 the full control effect; nearly all actives have a fitted effect of over 75% in size
Target sequence (P49798 whole entry, looked up): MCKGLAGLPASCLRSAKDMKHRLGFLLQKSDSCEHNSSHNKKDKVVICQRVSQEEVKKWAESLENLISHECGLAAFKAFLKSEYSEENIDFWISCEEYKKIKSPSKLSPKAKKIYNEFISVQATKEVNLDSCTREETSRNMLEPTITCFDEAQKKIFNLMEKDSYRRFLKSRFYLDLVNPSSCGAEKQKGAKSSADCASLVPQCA
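MLSMR compounds (23 nl, pin-transferred) preincubated 10 min at room temperature with a 500nM (2x) first reagent, then RGS4 at 900nM (2x) plus Transcreener GDP mix added; fluorescence polarization (620/688 nm) read before and after 90 min at 30 °C.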
B2AR arrestin = recruits beta-arrestin to the human beta2-adrenergic receptor. P07550. beta-arrestin recruitment to beta2AR, cell-based reporter. Potency, µM (highest dose often 46.1 µM), without a hit: at the top dose activation, actives largely listed as activators. 330,000 compounds, 0.02% hits. AID 492947;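 further: potency means the concentration at half of the fitted maximal effect; 0% = DMSO controls and full agonism = EC100 isoproterenol or metaproterenol; nearly all actives have a fitted effect of over 65% in size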
DRD3 agonist = activates the human D3 dopamine receptor; P35462; D3R DiscoveRx beta-arrestin cells, luminescence, 90 min; max activation, %; 410,000 compounds, 0.58% hits; in the data active means max activation above about 30%; further: 0% is about no effect
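Agonist mode: compounds and dopamine controls were applied to plated cells for 90 min at 37 degrees C after an overnight attachment at 1500 cells/well. Luminescent read-out followed 30 - 60 minutes at room temperature with DiscoveRx detection reagent.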
Starred values were filed as active, the others as inactive; i = inactive; ? = inconclusive; / = no result shown; [ ] = remark or other dose. Most compounds without a hit are left out; they make up all but 3.7% or so of the library. Unless noted, the call rests on the fitted dose curve; in most records, active means well fitted curve in the direction sought with a large enough effect; inconclusive means small, poorly fitted or top-dose-only effect, or another doubt; inactive means no such curve, though single readings can be large; an effect the other way counts as inactive or inconclusive.

SMILES	BRCA1 expr act	DRD3 antagonist	PTHR1 agonist	RGS4 inhibitor	B2AR arrestin	DRD3 agonist
c1coc(C2Nc3cccc4cccc(c34)N2)c1	/	/	/	/	-0.2%	/
O=C1/C(=C/c2ccc(O)c(O)c2)SC(=S)N1Nc1ccccc1	83.6%	-6.4	-29.7%	-53.1%	0.1%	11.5
CNc1ncc(C(=O)c2ccc(Cl)c(Cl)c2)s1	?	-8.6	-2.4%	13.9%	-0.3%	-2.1
Nc1nc2c(ncn2[C@@H]2O[C@H](CNC(=O)[C@H](N)C3CCCCC3)[C@@H](O)[C@H]2O)c(=O)[nH]1	2.4%	-16.9	-8.4%	/	/	-7.8
CCOC(=O)c1ccc(N2C(=O)C=CC2=O)cc1	-41.8%	-81.7*	i	?	0.1%	3.5
COc1ccc(C(CNC(=O)c2cc3c(s2)CCC(C)C3)N2CCCC2)cc1 (stereo not given)	-14.9%	-105.0*	-11.0%	-41.1%	0.2%	-24.2
CC1CCCCN1S(=O)(=O)c1ccc(C(=O)Nc2nnc(-c3ccccc3Cl)o2)cc1 (stereo not given)	-81.7%	-70.6*	-9.2%[57.5 µM]	-18.9%	0.0%	5.1
CCN(CC(O)c1cccc(O)c1)C(=O)C12CC3CC(CC(C3)C1)C2 (stereo not given)	8.8%	-77.8*	i	1.6%	0.0%	-0.9
CCc1nc2c(OCC=C(C)C)cccn2c1N(C)C(=O)c1ccc(OC)cc1	-39.3%	-60.6*	5.8%	/	/	2.1
COc1ccc(NC(=O)C2(C)CCN2CCc2ccccc2)cc1OC (stereo not given)	6.3%	2.4	-0.4%	/	/	71.6*
CCCC(=O)Nc1cc2nn(-c3ccc(OC)cc3)nc2cc1C	/	/	-25.0%	16.0%	/	42.6*
COC(=O)c1cc2sc(C)cc2n1Cc1ccc(F)cc1Cl	/	/	i	19.9%	/	7.4
COc1ccc(-c2nc3c(-c4ccc(F)cc4)cnn3cc2C)cc1F	-4.5%	6.3	-23.5%	22.9%	-1.0%	0.5
O=C(c1cccnc1)N1CCN(Cc2ccccc2Br)CC1	-14.2%	-60.2*	-4.8%[57.5 µM]	16.7%	0.0%	-14.3
CCCn1c(N)c(NCCN2CCOCC2)c(=O)[nH]c1=O	-7.1%	-3.3	-3.7%	6.3%	0.5%	4.1
CCC(=O)OCOc1ccc(/C=C2/CCC(CN(C)C)C2=O)cc1 (stereo not given)	-84.8%	-87.3*	-79.6%	?	/	-10.4
COCCNC(=O)C1(C(F)(F)F)CC(CCCO)CCCO1 (stereo not given)	10.4%	-21.3	-18.9%	8.9%	/	5.5
CCN(CC)CCn1c(=N)n(CC(=O)c2ccc(Br)s2)c2ccccc21	-73.6%	-73.2*	i	-1.0%	-0.6%	-24.3
O=C(/C=C/c1ccccc1)N1CCN(CCN2C(=O)c3cccc4cccc(c34)C2=O)CC1	-20.2%	-95.9*	-44.4%	-11.2%	-0.6%	-16.2
CCc1nc2ccc(C(=O)Nc3ccc4c(c3)OCC(=O)N4)cn2c1N(C)Cc1nccn1C	-9.0%	-2.0	-8.0%	/	/	1.6
Cc1cccc(-c2[nH]c(C(C)(C)C)nc2-c2ccc3nccnc3c2)n1	/	/	/	-7.4%[56.9 µM]	/	/
NC(=Nc1ccccc1)NC(=O)c1nc(Cl)c(N)nc1N	5.62µM*	-18.3	-22.9%	-1.7%[56.9 µM]	/	-15.9
CCc1cccc(CC)c1NC(=O)CN1CCN(c2ccccc2)CC1	6.2%	-76.1*	i	-21.4%	-0.5%	-9.7
O=c1c2ccccc2oc2ccc(Oc3ccccc3)cc12	3.55µM*	0.0	i	0.7%	-0.5%	6.3
O=C(NCc1ccco1)c1ccc(N2CCCC2=O)cc1	48.3%	13.0	i	-3.5%	-0.1%	8.1
SMILES	BRCA1 expr act	DRD3 antagonist	PTHR1 agonist	RGS4 inhibitor	B2AR arrestin	DRD3 agonist
COc1ccccc1/C=C1\SC(N2CCC(C)CC2)=NC1=O	81.4%	-65.5*	-17.3%	-17.0%	0.6%	-24.4
COCCn1c(C)cc(C(=O)COC(=O)c2cccnc2SC)c1C	8.91µM*	-2.2	i	-38.9%	-0.9%	0.9
CCOc1ccc2nc(N3CCCC(C(=O)NCC4CCCO4)C3)sc2c1 (stereo not given)	10µM*	-7.5	-5.7%	13.5%	0.0%	5.5
O=C(Nc1ccc(S(=O)(=O)N2CCCCC2)cc1)c1ccc(CN2CCc3ccccc3C2)cc1	-59.0%	-21.8	-55.9%[57.5 µM]	-13.7%	0.0%	-14.0
COc1ccc(OCCCN2CCCC(C)C2)cc1 (stereo not given)	-9.8%	-60.5*	-1.8%	9.9%[11.4 µM]	-0.1%	-15.4
Cc1cc(NC(=O)c2cccc(Cl)c2)n[nH]1	3.98µM*	-18.2	-18.4%	16.1%	-0.1%	6.5
Cc1cc(NS(=O)(=O)c2ccc(NC(=O)C(C(C)C)N3C(=O)c4ccccc4C3=O)cc2)nc(C)n1 (stereo not given)	4.1%	-75.5*	i	2.9%	-0.3%	-5.7
Nn1cc(-c2ccccc2)nc1SCC(=O)Nc1ccc(S(N)(=O)=O)cc1	0.0%	-6.3	-20.1%	-28.3%[56.9 µM]	-0.8%	-21.8
COc1ccc(Nc2ncc3c(n2)CCN(Cc2sccc2C)C3)c(OC)c1	/	/	-53.3%	35.4%	/	5.6
CCN(CC)C(=O)C1CCN(Cc2ccc(OCc3ccccc3)c(OC)c2)CC1	12.1%	-18.9	i	-5.5%	-0.3%	-11.2
CC(NC(=O)C1CCCN(S(=O)(=O)N2CCOCC2)C1)c1ccccc1 (stereo not given)	2.7%	-1.7	5.7%	18.9%	0.0%	4.1
CCc1nc2c(OCc3ccc(C(F)(F)F)cc3)cccn2c1N(C)C(=O)c1ccc(C)cc1	-20.5%	-65.8*	-25.7%	/	/	-14.3
CNc1[nH]c(=O)[nH]c(=O)c1N=Nc1cc(Cl)ccc1Cl	-67.5%	-12.6	-2.3%	19.2%	/	-14.0
CC(C)(C)OC(=O)CC(S(=O)(=O)c1ccccc1)S(=O)(=O)c1ccccc1	-78.0%	-1.6	-52.0%	/	/	-4.5
O=C1C(=O)c2c(ccc3ccccc23)-c2ccccc21	-98.0%	-53.5*	-2.4%	-17.1%	/	-13.9
COc1cc(CNC(=O)Nc2nc(C(N)CCc3ccccc3)cs2)cc(OC)c1OC (stereo not given)	-9.0%	0.0	10.1%	/	/	-10.0
C=C1CC[C@H](O)C/C1=C\C=C1/CCC[C@]2(C)[C@@H]([C@H](C)CCCC(C)C)CC[C@@H]12	/	/	/	/	/	6.4
CC(C)COc1ccc(C(=O)NCC2OCCc3ccccc32)cc1 (stereo not given)	/	/	i	-15.0%	/	7.4
COc1ccc(N2CC(NC(=O)C3CCCCC3)CC2=O)cc1 (stereo not given)	/	/	i	-27.5%	/	-6.3
Cc1ccc(CNC(=O)c2[nH]c(C(F)(F)F)nc2-c2ccccc2)cc1	0.0%	-16.5	i	/	/	-11.6
COc1ccc(CNC(=O)CN2C(=O)c3ccc([N+](=O)[O-])cc3C2=O)cc1	4.4%	-3.0	-58.8%	-23.8%	-0.3%	31.5*

High-throughput results: PubChem, National Center for Advancing Translational Sciences (NCATS)
